Screening data (PubChem BioAssay)
In the library only some 6.3% were active in any assay of this set; here they are far more common.
Spn MK inh: S. pneumoniae MK inhibitors, primary screen, biochemical, PK/LDH-coupled NADH absorbance; actives 0.48% (n = 65,000); purified MK, PK/LDH-coupled NADH absorbance 340 nm; inhibition, % at 10 µM;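 active = ranked among the strongest by inhibition in the single 10 µM screen, a fixed top-ranked set picked for dose follow-up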
Autofluor 339: intrinsic fluorescence of library compounds, ex339/em460 – biochemical, MLSMR library, data from DPM-DC assay, artefact control, profiling panel. compound autofluorescence, ex339/em460 nm, NADH buffer; stronger effect = higher value; 1 = no-compound wells, NADH background. actives 5.5% (n = 65,000). fluorescence fold increase at 10 µM;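 active = at 10 µM, mean starting fluorescence two-fold or more over control wells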;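 note: signal is the first read of a kinetic run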
DPM-DC inhibit: S. pneumoniae DPM-DC inhibitors, primary screen, biochemical, PK/LDH-coupled NADH fluorescence | diphosphomevalonate decarboxylase (Streptococcus pneumoniae D39) | purified DPM-DC | calls only at 10 µM | actives 0.49% (n = 65,000) | AID 556, 2006;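 active = the 320 compounds with the highest percent inhibition in the single-dose primary screen, excluding strongly autofluorescent ones, cut at about 32% in these data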;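 note: kinetic rate of NADH fluorescence loss reporting ADP formed by the decarboxylase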
PMK inhibit: S. pneumoniae PMK inhibitors, primary screen, biochemical, mevalonate pathway, pilot trial included; phosphomevalonate kinase (Streptococcus pneumoniae D39); AID 539, 2006; inhibition, % at 10 µM; purified PMK, PK/LDH-coupled NADH absorbance 340 nm; actives 0.49% (n = 65,000);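 active = top-ranked compounds by inhibition in the single 10 µM screen, taking a fixed number of the strongest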;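 note: 0% = full reaction with DMSO carrier and 100% = background rate without enzyme reaction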
NADH coupling: inhibitors of PK/LDH coupling enzymes, profiling panel, artefact control, biochemical, MLSMR library. coupled PK/LDH NADH assays, four targets. IC50, µM (doses to about 10 µM), inactives show at the highest dose inhibition. actives 0.02% (n = 65,000);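 active = single-dose screening hits from any of four coupled enzyme assays that gave an IC50 when retested across doses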;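 note: the DPM-DC format reads NADH fluorescence rather than 340 nm absorbance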
Abs 340nm: compound light absorbance at 340 nm, profiling panel, artefact control, biochemical, MLSMR library, data from PS, PMK, MK assays; compound absorbance at 340 nm, fold over control; fold change at 10 µM; 65,000 tested, under 10 active; AID 708, 2007;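 active = at 10 µM dose, initial 340 nm absorbance at least 2 fold that of control wells; inactive = change under 2 fold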;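 note: initial absorbance extrapolated from kinetic A340 decline of NADH oxidation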
Numbers without * were called inactive.

Screening Cc1nnc2sc(-c3cc4ccccc4o3)nn12 returned Spn MK inh 0, Autofluor 339 1.3, DPM-DC inhibit inactive, PMK inhibit 7, NADH coupling 2% and Abs 340nm 1.1.
`c1ccc(-n2nnnc2SCc2cccc3nsnc23)cc1` gave Spn MK inh 0, Autofluor 339 1.1, DPM-DC inhibit inactive, PMK inhibit 10, NADH coupling 3% and Abs 340nm 0.98.
`Brc1ccccc1-c1nnc2sc(-c3ccc4c(c3)OCCO4)nn12` gave Spn MK inh 6, Autofluor 339 2*, DPM-DC inhibit inactive, PMK inhibit 11, NADH coupling 7% and Abs 340nm 1.1.
For O=C(Nc1nc2c(s1)CCCC2=O)c1cnccn1 the results were Spn MK inh 9, Autofluor 339 1, DPM-DC inhibit inactive, PMK inhibit 6, NADH coupling 7% and Abs 340nm 1.2.
CC(C)c1cc(N2CCN(C(=O)c3ccco3)CC2)n2c(nc3ccccc32)c1C#N was read as Spn MK inh 5, Autofluor 339 2.1*, PMK inhibit 13, NADH coupling 9% and Abs 340nm 1.1.
`COc1ccc(-c2cc(=O)oc3c(C)c(OCc4nn[nH]n4)ccc23)cc1` gave Spn MK inh 0, Autofluor 339 1.7, DPM-DC inhibit inactive, PMK inhibit 7, NADH coupling 3% and Abs 340nm 1.2.
For Clc1ccc(C(c2nnnn2C2CCCC2)N2CCN(Cc3ccncc3)CC2)cc1 (stereo not given) the results were Spn MK inh 0, Autofluor 339 1.1, DPM-DC inhibit inactive, PMK inhibit 25*, NADH coupling 8% and Abs 340nm 1.
c1ccc(CC2CCN(c3nc4ccccc4n4nnnc34)CC2)cc1 was read as Spn MK inh 0, Autofluor 339 2.6*, DPM-DC inhibit inactive, PMK inhibit 10, NADH coupling 3% and Abs 340nm 1.1.
For CCOc1ccc(C(=O)C2CCN(CC(=O)Nc3ccccc3N3CCOCC3)CC2)cc1 the results were Spn MK inh 11, Autofluor 339 1.1, DPM-DC inhibit inactive, PMK inhibit 7, NADH coupling 6% and Abs 340nm 1.
For CCOc1ccc(-c2nc(C#N)c(N3CCCCCC3)o2)cc1 the results were Spn MK inh 9, Autofluor 339 2.4*, PMK inhibit 11, NADH coupling 4% and Abs 340nm 1.
Oc1ccccc1-c1nc(NCC2CCCO2)c2ccccc2n1 (stereo not given) was read as Spn MK inh 7, Autofluor 339 1.1, DPM-DC inhibit inactive, PMK inhibit 6, NADH coupling 4% and Abs 340nm 1.1.
`COc1ccccc1C1CC(c2ccccc2)Nc2ncnn21` (stereo not given) gave Spn MK inh 7, Autofluor 339 1.1, DPM-DC inhibit inactive, PMK inhibit 11, NADH coupling 6% and Abs 340nm 1.
Nc1ccc(-c2nc3c(Cl)cc(N)cc3[nH]2)cc1 was read as Spn MK inh 11, Autofluor 339 4.9*, PMK inhibit 18, NADH coupling 15% and Abs 340nm 1.3.
For CC1CN(C2CCN(C(=O)c3ccccc3Cl)CC2)CC(C)O1 (stereo not given) the results were Spn MK inh 41*, Autofluor 339 1.1, DPM-DC inhibit inactive, PMK inhibit 4, NADH coupling 15% and Abs 340nm 1.
For COc1cc(-n2c3nc4ccccc4nc3c3c(=O)n(Cc4ccco4)cnc32)cc(OC)c1OC the results were Spn MK inh 0, Autofluor 339 1.1, DPM-DC inhibit inactive, PMK inhibit 0, NADH coupling 0% and Abs 340nm 1.
`O=C(C1CCCN1S(=O)(=O)c1ccc(Cl)c(Cl)c1)N1CCCCC1` (stereo not given) gave Spn MK inh 0, Autofluor 339 1.1, DPM-DC inhibit inactive, PMK inhibit 14, NADH coupling 5% and Abs 340nm 0.98.
Screening Nc1cccc(-c2nc3ccccc3[nH]2)c1 returned Spn MK inh 3, Autofluor 339 2.2*, PMK inhibit 0, NADH coupling 2% and Abs 340nm 0.99.
For CCN(CC)c1ccc(-c2nc3cnccc3n2C)cc1 the results were Spn MK inh 7, Autofluor 339 2.5*, DPM-DC inhibit inactive, PMK inhibit 17, NADH coupling 18% and Abs 340nm 1.2.
Screening CCN(CC)c1ccc2cc(C(=O)Nc3ccc(-n4cnnn4)c(OC)c3)c(=O)oc2c1 returned Spn MK inh 9, Autofluor 339 1.6, DPM-DC inhibit inactive, PMK inhibit 0, NADH coupling 8% and Abs 340nm 1.1.
For CCN1C(=O)c2cccc3c(S(=O)(=O)Nc4ccccc4OC)ccc1c23 the results were Spn MK inh 1, Autofluor 339 1.2, DPM-DC inhibit inactive, PMK inhibit 5, NADH coupling 4% and Abs 340nm 1.1.
`COc1cc2c(cc1OC)CN(Cc1cccs1)CC2` gave Spn MK inh 48*, Autofluor 339 1.2, DPM-DC inhibit inactive, PMK inhibit 13, NADH coupling 22% and Abs 340nm 1.1.
`O=C(CSc1ccc2nnc(-c3ccc(F)cc3)n2n1)N1CCCCC1` gave Spn MK inh 0, Autofluor 339 1.8, DPM-DC inhibit inactive, PMK inhibit 9, NADH coupling 3% and Abs 340nm 1.
Screening Cc1ccccc1-c1nnc(-c2ccc(Br)cc2)o1 returned Spn MK inh 5, Autofluor 339 1.1, DPM-DC inhibit inactive, PMK inhibit 7, NADH coupling 4% and Abs 340nm 1.
Screening CC(C)Cc1nnc(NS(=O)(=O)c2ccc(Cl)cc2)s1 returned Spn MK inh 1, Autofluor 339 1.1, DPM-DC inhibit inactive, PMK inhibit 6, NADH coupling 1% and Abs 340nm 1.
`COCc1cc(C)nc2sc(C(=O)OC(C)C)c(N)c12` gave Spn MK inh 6, Autofluor 339 2.1*, DPM-DC inhibit inactive, PMK inhibit 5, NADH coupling 9% and Abs 340nm 1.1.
`COc1ccc(NC(=O)c2oc3ccccc3c2NC(=O)c2ccco2)c(OC)c1` gave Spn MK inh 0, Autofluor 339 5.1*, PMK inhibit 9, NADH coupling 5% and Abs 340nm 1.1.
